Only some compounds are listed: those with a hit (about 27% of all), similar ones and a draw of the others.
CYP2C9 inh – blockers of cytochrome P450 2C9 activity – biochemical, luminescence, ADME assay, primary screen. P11712. CYP2C9 Supersomes, luciferin-H conversion. inhibition, % at 5 µM. 96,000 compounds, 20% hits. AID 777, 2007;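 active means blocking of liver enzyme CYP2C9 beyond about 50% at 5 µM, limit read from the data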
sEH inh – soluble epoxide hydrolase inhibitors, primary screen, biochemical, human sEH | Bifunctional epoxide hydrolase 2 (Homo sapiens), P34913 | recombinant human sEH enzymatic activity assay | inhibition, % at 2 µM | 91,000 compounds, 0.34% hits; in the data active means inhibition above about 80%
CYP2C9 act – human CYP2C9 activators, primary screen, biochemical, luminescence; activation factor at 5 µM; Cytochrome P450 2C9 (Homo sapiens), P11712; recombinant CYP2C9, luciferin-H conversion; hits give high values; factor 1 = untreated enzyme, 0 = blocked; AID 1024, 2008; 96,000 compounds, 1.4% hits;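 active means activation factor of 2 or more for CYP2C9 at a 5 µM dose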;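 further: 0 = sulfaphenazole-blocked wells and 1 = vehicle-only wells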
CYP2C19 act – human CYP2C19 activators, primary screen, biochemical, luminescence. recombinant CYP2C19, luciferin-H EGE luminescence; hits give high values; 0 = fully inhibited enzyme, 1 = untreated enzyme. activation factor at 5 µM. 96,000 tested, under 10 active. AID 1025, 2008;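 active means activation factor of at least 2 at 5 µM in the primary screen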;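 further: 0 = wells with 2.5 mM tranylcypromine and 1 = vehicle-only wells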
Target sequence (P33261 whole entry, looked up): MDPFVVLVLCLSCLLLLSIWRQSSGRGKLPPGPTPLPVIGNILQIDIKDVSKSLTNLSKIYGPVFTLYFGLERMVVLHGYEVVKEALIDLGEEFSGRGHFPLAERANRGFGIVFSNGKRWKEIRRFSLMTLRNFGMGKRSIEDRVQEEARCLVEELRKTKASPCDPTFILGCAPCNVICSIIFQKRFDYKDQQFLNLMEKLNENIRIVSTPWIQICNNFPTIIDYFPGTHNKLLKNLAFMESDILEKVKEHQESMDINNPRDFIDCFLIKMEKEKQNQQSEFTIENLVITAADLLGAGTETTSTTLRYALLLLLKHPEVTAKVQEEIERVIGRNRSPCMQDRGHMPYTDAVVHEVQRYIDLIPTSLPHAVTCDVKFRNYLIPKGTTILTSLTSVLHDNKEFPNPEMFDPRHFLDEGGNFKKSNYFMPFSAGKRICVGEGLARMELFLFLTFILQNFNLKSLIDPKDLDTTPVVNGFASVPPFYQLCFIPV
sEH act – soluble epoxide hydrolase activators, primary screen, biochemical, human sEH; activation, % at 2 µM; purified human sEH enzymatic activity, activator screen; 91,000 compounds, 0.04% hits; in the data active means activation above about 37%
CYP2C19 inh – blockers of cytochrome P450 2C19 activity – biochemical, luminescence, ADME assay, primary screen; P33261; CYP2C19 Supersomes, luciferin-H EGE luminescence, 30 min; inhibition, % at 5 µM; 96,000 compounds, 21% hits; AID 778, 2007;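 active means CYP2C19 inhibition above a set limit at 5 µM in the primary screen, cut at about 50% in these data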;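 further: plate controls were negative control wells for no effect and 2.5 mM tranylcypromine positive control for full effect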
An asterisk follows results filed as active; · = not tested or not shown.

SMILES	CYP2C9 inh	sEH inh	CYP2C9 act	CYP2C19 act	sEH act	CYP2C19 inh
O=C(O)CC(=O)Nc1cc(Cl)ccc1O	15.0	3.0	0.8	1	-3.4	-1.0
O=C(Nc1nc(-c2nc3ccccc3s2)cs1)C1CC1	18.6	·	0.8	0.5	·	50.9*
O=Cc1cccc(OC(=O)c2ccc(Cl)cc2Cl)c1	-11.2	25.4	1.1	1	-24.3	-4.0
CCCOc1cccc(-c2cc(C(=O)NNC(=S)NCC)c3ccccc3n2)c1	69.8*	-15.3	0.3	0.8	17.5	22.3
CCOC(=O)C1CCN(C(=O)COc2ccc(Cl)cc2C)CC1	-72.5	12.3	1.7	0.2	-11.7	83.2*
COCCCNC(=O)CN(c1cc(OC)ccc1OC)S(=O)(=O)c1ccccc1	59.3*	19.9	0.4	0.4	-17.9	56.1*
N#Cc1ncc(C(F)(F)F)cc1Sc1ccc(N)cc1	81.1*	-10.5	0.2	0	9.0	95.7*
COc1ccc(C(=O)CSc2nnc(Cc3ccccc3)o2)cc1	-40.6	·	1.4	1	·	2.3
CCOC(=O)c1c(C)[nH]c(C(=O)C(C)OC(=O)c2oc3ccccc3c2COC)c1C (configuration not stated)	14.4	-9.3	0.9	0.9	10.9	5.5
CC1CCCN(C(=O)c2ccc3c(c2NCCO)C(=O)c2ccccc2C3=O)C1 (configuration not stated)	35.4	-7.9	0.6	0.4	7.9	58.9*
O=C(CSc1ncn(-c2ccccc2)n1)Nc1ccc2c(c1)OCO2	90.3*	·	0.1	0.1	·	94.7*
O=C(CNS(=O)(=O)c1ccccc1)NCc1ccccn1	4.5	-2.7	1	1	8.0	-3.1
Cn1ncc(Cl)c1C(=O)NC(=S)Nc1sc2c(c1C#N)CCCCC2	63.1*	8.0	0.4	0.8	-5.1	16.9
COCCCNC(=O)c1cc(C(=O)c2c(-c3c(Cl)cccc3Cl)noc2C)c[nH]1	7.5	-2.1	0.9	1	4.9	-3.7
CN1C(=O)C2(N=c3ccccc3=N2)c2ccccc21	80.0*	11.2	0.2	0.8	-9.7	18.1
Cc1nn(Cc2c(F)c(F)c(F)c(F)c2F)c(C)c1NC(=O)c1c([N+](=O)[O-])cnn1C	1.9	-3.0	1	0.8	5.0	16.3
CCOC(=O)c1[nH]c2ccc(OC)cc2c1NC(=O)C(C)N1CCSCC1 (configuration not stated)	84.1*	1.6	0.2	0.2	-1.6	81.2*
O=C(Cc1ncc(C(F)(F)F)cc1Cl)Nc1ccc(F)cc1	9.8	-30.2	0.9	0.1	33.2	91.2*
CC1=CC(=C2C(=O)c3ccccc3C2=O)C=C(C)N1Cc1ccco1	67.8*	-24.2	0.3	0.5	23.5	50.9*
CC(=O)NC1Sc2ccccc2N=C1c1ccccc1 (configuration not stated)	37.1	10.7	0.6	0.6	-10.4	40.5
CCN(CC)C(=O)Cn1cnc2sc(C(=O)Nc3cc(OC)c(OC)c(OC)c3)c(C)c2c1=O	92.4*	-5.4	0.1	0.2	4.4	79.3*
COc1ccc(NC(=O)CC2C(=O)N(c3cccc(C)c3)C(=O)N2C2CCCCC2)cc1 (configuration not stated)	46.8	13.5	0.5	0.4	-11.6	55.8*
Cc1ccc(NC(=O)CCn2cccc2)cc1Cl	32.0	12.4	0.7	0.1	-13.5	86.1*
O=C(Cn1nnc(-c2ccncc2)n1)N1CCc2ccccc21	69.9*	11.8	0.3	0.8	-8.7	24.3
CCN(CC)C(=O)C1CCCN(Cc2sccc2C)C1 (configuration not stated)	1.2	-10.6	1	0.9	4.4	11.4
SMILES	CYP2C9 inh	sEH inh	CYP2C9 act	CYP2C19 act	sEH act	CYP2C19 inh
CSc1ccccc1NC(=O)CSc1nnnn1-c1ccccc1SC	-208.7	4.3	3.1*	0.7	-5.0	29.7
COc1ccc(CCN(C)Cc2ccc(OC)c(OCc3ccccc3)c2)cc1OC	18.5	-6.4	0.8	0.9	8.8	8.7
CC1=C(C(=O)OCC2CCCO2)C(c2ccncc2)C2=C(CC(C)(C)CC2=O)N1 (configuration not stated)	22.4	-7.5	0.8	0.4	5.6	57.4*
CCn1cc(Cl)c(C(=O)Nc2nc3ccccc3n2CCN2CCCCC2)n1	4.0	-10.2	1	1	8.8	0.0
CCOC(=O)NCCc1c(C)nc2c(c(C)nn2C(C)(C)C)c1C	33.7	11.8	0.7	0.8	-11.4	24.2
Cc1[nH]c2ccc(CNS(=O)(=O)c3ccc(S(=O)(=O)N4CCOCC4)cc3)cc2c1C	70.7*	-8.0	0.3	0.4	9.6	64.3*
CCC(C)c1ccc(OCCCCN2CCOCC2)cc1 (configuration not stated)	-2.1	-8.0	1	0.4	8.2	56.7*
O=C(CCS(=O)(=O)Cc1ccccc1)Nc1nc2c(s1)CCCC2	20.1	13.6	0.8	0.8	-13.7	15.3
CCOC(=O)CC(=O)CSc1ncnc2c1cnn2-c1ccccc1	36.9	6.5	0.6	0.7	-5.6	27.1
Cc1nnc(SCC(=O)Nc2ccc(N3CCOCC3)cc2)n1-c1ccccc1	30.0	0.5	0.7	0.9	0.0	9.4
COc1cc(C(=O)Oc2ccccc2)ccc1OCc1c(C)noc1C	3.1	-4.3	1	1	2.9	4.3
CC(=O)Nc1cccc(NC(=O)C2CCCN2C(=O)Nc2ccc(Cl)cc2)c1 (configuration not stated)	42.0	53.9	0.6	0.8	-54.1	17.7
CSc1ccc(S(=O)(=O)NCc2ccccc2)cc1	-13.0	1.9	1.1	0.3	0.8	67.4*
COc1ccc(OC)c(C2C(C(C)=O)=C(O)C(=O)N2c2ccc(O)cc2)c1 (configuration not stated)	19.7	10.6	0.8	0.9	-10.0	14.0
O=C(CSc1ccc2c(c1)OCCO2)Nc1ccc(Br)cc1	74.9*	20.4	0.3	0	-19.5	95.4*
CCN(C(=O)CSc1nc2ccccc2n1CCc1ccccc1)C1CCS(=O)(=O)C1 (configuration not stated)	-4.4	4.2	1	0.3	-4.4	66.8*
COC(=O)c1ccccc1OCC(=O)NC1CCCCC1	49.0	0.5	0.5	0.4	-0.9	64.2*
CCC(=O)NC(c1cccc([N+](=O)[O-])c1)c1c(OC(C)=O)ccc2ccccc12 (configuration not stated)	·	-13.7	·	·	20.1	·
COc1cccc(-n2nc(C(=O)O)c3ccccc3c2=O)c1	20.4	·	0.8	0.5	·	50.5*
CCN1CCCC1CNS(=O)(=O)c1cc(Br)cc2c1N(C(=O)C1CC1)CC2 (configuration not stated)	47.7	·	0.5	1	·	-4.7
Cc1nn(CCc2n[nH]c(=S)n2-c2cccc(Cl)c2)c(C)c1[N+](=O)[O-]	22.3	-9.5	0.8	0.4	9.3	56.6*
O=C(COC(=O)Cc1cn2ccsc2n1)Nc1nc2ccccc2s1	26.4	-4.6	0.7	0.9	7.7	11.6
Cc1ccnc(NC(=O)CCc2c(C)nc3ncnn3c2C)c1	10.4	6.7	0.9	1.1	-8.5	-6.3
CCCNC(=S)N1CCC(c2nc3cc(C)c(C)cc3[nH]2)CC1	15.6	-18.0	0.8	0.8	23.0	23.4
CCn1c(=O)cc(N2CCC3(CC2)OCCO3)[nH]c1=O	-8.1	15.0	1.1	1.1	-16.0	-8.8
CCC(=O)Nc1ccc2c(c1)OCCO2	15.6	13.9	0.8	1	-11.4	0.9

Screening data from PubChem.
